Reference: doi:10.1101/2024.03.05.583629

Target: pT7_6His-AlfaTag-HOXD13 (human, UniProt P35453 263-343)
Test: PADIT-seq
Conditions: dsDNA, one strand shown

Chain of pT7_6His-AlfaTag-HOXD13 (P35453 263-343): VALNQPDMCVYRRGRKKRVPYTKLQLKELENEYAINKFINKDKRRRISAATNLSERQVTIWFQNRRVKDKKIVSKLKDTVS

| Sequence | binding signal [log2FC] |
| --- | --- |
| CTCGAGGATATCAAGATCTGGCCTCGGCGTGATAAAAGGAACCTCTAGCTAGCCGACTCACTATAGGGATAATCGCCCTGAGCAAAGACC | 1.99 ± 0.0801 |
| CTCGAGGATATCAAGATCTGGCCTCGGCTTTTTAGTCGGAACCTCTAGCTAGCCGACTCACTATAGGGATAATCGCCCTGAGCAAAGACC | -0.553 ± 0.126 |
| CTCGAGGATATCAAGATCTGGCCTCGGCGTTTTAAGCGGAACCTCTAGCTAGCCGACTCACTATAGGGATAATCGCCCTGAGCAAAGACC | 0.144 ± 0.109 |
| CTCGAGGATATCAAGATCTGGCCTCGGCGTATTAAAAGGAACCTCTAGCTAGCCGACTCACTATAGGGATAATCGCCCTGAGCAAAGACC | 2.14 ± 0.0726 |
| CTCGAGGATATCAAGATCTGGCCTCGGCCGCGTAAAAGGAACCTCTAGCTAGCCGACTCACTATAGGGATAATCGCCCTGAGCAAAGACC | 1.44 ± 0.0853 |
| CTCGAGGATATCAAGATCTGGCCTCGGCGTTTTAGAAGGAACCTCTAGCTAGCCGACTCACTATAGGGATAATCGCCCTGAGCAAAGACC | 0.37 ± 0.103 |
| CTCGAGGATATCAAGATCTGGCCTCGGCCGTATAAAAGGAACCTCTAGCTAGCCGACTCACTATAGGGATAATCGCCCTGAGCAAAGACC | 2.31 ± 0.0858 |
| CTCGAGGATATCAAGATCTGGCCTCGGCTTGGTAAAAGGAACCTCTAGCTAGCCGACTCACTATAGGGATAATCGCCCTGAGCAAAGACC | 0.112 ± 0.0883 |
| CTCGAGGATATCAAGATCTGGCCTCGGCAACGTAAAAGGAACCTCTAGCTAGCCGACTCACTATAGGGATAATCGCCCTGAGCAAAGACC | 0.751 ± 0.0928 |
| CTCGAGGATATCAAGATCTGGCCTCGGCTTTTTATACGGAACCTCTAGCTAGCCGACTCACTATAGGGATAATCGCCCTGAGCAAAGACC | 2.44 ± 0.0818 |
| CTCGAGGATATCAAGATCTGGCCTCGGCCTTTTAGCCGGAACCTCTAGCTAGCCGACTCACTATAGGGATAATCGCCCTGAGCAAAGACC | -0.235 ± 0.0913 |
| CTCGAGGATATCAAGATCTGGCCTCGGCCTTTTACACGGAACCTCTAGCTAGCCGACTCACTATAGGGATAATCGCCCTGAGCAAAGACC | 1.93 ± 0.075 |
| CTCGAGGATATCAAGATCTGGCCTCGGCTTACCACGCGGAACCTCTAGCTAGCCGACTCACTATAGGGATAATCGCCCTGAGCAAAGACC | -1.03 ± 0.114 |
| CTCGAGGATATCAAGATCTGGCCTCGGCTACTGGGCGGGAACCTCTAGCTAGCCGACTCACTATAGGGATAATCGCCCTGAGCAAAGACC | -1.09 ± 0.112 |
| CTCGAGGATATCAAGATCTGGCCTCGGCCGCCCAGCGGGAACCTCTAGCTAGCCGACTCACTATAGGGATAATCGCCCTGAGCAAAGACC | -0.602 ± 0.194 |
| CTCGAGGATATCAAGATCTGGCCTCGGCCCTCTAAAAGGAACCTCTAGCTAGCCGACTCACTATAGGGATAATCGCCCTGAGCAAAGACC | 0.681 ± 0.104 |
| CTCGAGGATATCAAGATCTGGCCTCGGCAGACTAAAAGGAACCTCTAGCTAGCCGACTCACTATAGGGATAATCGCCCTGAGCAAAGACC | -0.679 ± 0.104 |
| CTCGAGGATATCAAGATCTGGCCTCGGCCCCGTAAAAGGAACCTCTAGCTAGCCGACTCACTATAGGGATAATCGCCCTGAGCAAAGACC | 2.52 ± 0.0899 |
| CTCGAGGATATCAAGATCTGGCCTCGGCCTTTTAAGCGGAACCTCTAGCTAGCCGACTCACTATAGGGATAATCGCCCTGAGCAAAGACC | 0.916 ± 0.0855 |
| CTCGAGGATATCAAGATCTGGCCTCGGCGTTTTACTAGGAACCTCTAGCTAGCCGACTCACTATAGGGATAATCGCCCTGAGCAAAGACC | 2.96 ± 0.0769 |
| CTCGAGGATATCAAGATCTGGCCTCGGCGGTTTAAAAGGAACCTCTAGCTAGCCGACTCACTATAGGGATAATCGCCCTGAGCAAAGACC | 1.97 ± 0.078 |
| CTCGAGGATATCAAGATCTGGCCTCGGCTTCATAAAAGGAACCTCTAGCTAGCCGACTCACTATAGGGATAATCGCCCTGAGCAAAGACC | 2.49 ± 0.0838 |
| CTCGAGGATATCAAGATCTGGCCTCGGCATTTTACATGGAACCTCTAGCTAGCCGACTCACTATAGGGATAATCGCCCTGAGCAAAGACC | 2.14 ± 0.0807 |
| CTCGAGGATATCAAGATCTGGCCTCGGCATAGTAAAAGGAACCTCTAGCTAGCCGACTCACTATAGGGATAATCGCCCTGAGCAAAGACC | 1.98 ± 0.0822 |
| CTCGAGGATATCAAGATCTGGCCTCGGCACTCTAAAAGGAACCTCTAGCTAGCCGACTCACTATAGGGATAATCGCCCTGAGCAAAGACC | 0.139 ± 0.11 |
| CTCGAGGATATCAAGATCTGGCCTCGGCGTTTTAACTGGAACCTCTAGCTAGCCGACTCACTATAGGGATAATCGCCCTGAGCAAAGACC | 1.39 ± 0.0832 |
